# Results as given in PubChem BioAssay.
# Activity calls are given as the source filed them.
# What was measured:
# [1] = compound effects on lung adenocarcinoma cell viability – A549, calcein-AM fluorescence, 48 h, basal, profiling panel (AID 1162); details: higher = more signal
# [2] = compound effects on differentiated 3T3-L1 adipocyte viability – cell-based, 3T3-L1 adipocytes, calcein-AM fluorescence, 48 h, basal, profiling panel (AID 1163); details: 3T3-L1 adipocytes viability, higher = more signal
# [3] = compound effects on hepatocellular carcinoma cell viability – HepG2, calcein-AM fluorescence, 48 h, basal, profiling panel (AID 1164); details: higher = more signal
# [4] = compound effects on multiple myeloma cell viability – MM1S, calcein-AM fluorescence, 48 h, basal, profiling panel (AID 1165); details: higher = more signal;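 note: viability of MM1S multiple myeloma cells under basal unstimulated conditions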
# [5] = calcein-AM signal in unstimulated myeloma cells – cell-based, calcein-AM fluorescence, 48 h, PK04 Diversity Set, profiling panel (AID 1166); details: RPMI8226 myeloma viability, higher = more signal;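 note: cells grown under basal conditions without added stimulus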
# [6] = JC-1 mitochondrial signal, unstimulated HepG2 cells – cell-based, JC-1 fluorescence, 24 h, 100 nL compound, profiling panel (AID 1167); details: HepG2 mitochondrial potential, higher = more signal
# [7] = JC-1 mitochondrial signal, unstimulated adipocytes – cell-based, JC-1 fluorescence, 3T3-L1 adipocytes, 24 h, 100 nL compound, profiling panel (AID 1168); details: JC-1 mitochondrial fluorescence, higher = more signal, called active from +8 up or from −8 down
# [8] = JC-1 mitochondrial signal, unstimulated myeloma cells – cell-based, JC-1 fluorescence, RPMI8226, 24 h, 100 nL compound, profiling panel (AID 1169); details: JC-1 mitochondrial potential fluorescence, higher = more signal
# [9] = JC-1 mitochondrial signal, unstimulated MM1S myeloma – cell-based, JC-1 fluorescence, 24 h, 100 nL compound, profiling panel (AID 1170); details: MM1S mitochondrial potential, higher = more signal
# [10] = resazurin metabolic signal in A549 cells – cell-based, resazurin fluorescence, 24 h, PK04 Diversity Set, profiling panel (AID 1171); details: A549 viability, higher = more signal, called active from +8 up or from −8 down
# Note: test concentration not given here.
SMILES,z-score [1],z-score [2],z-score [3],z-score [4],z-score [5],z-score [6],z-score [7],z-score [8],z-score [9],z-score [10]
Cc1ccc(S[C@]2(C(=O)O)CC(=O)N(Cc3ccccc3Cl)[C@@H]2c2ccc(CO)cc2)cc1,0.322,0.152,-0.0394,-0.217,-1.44,-0.0706,-0.672 (inactive),-0.509,1.37,-0.462 (inactive)
C=C(/C=C/CNS(=O)(=O)c1ccc(C)cc1)[C@H](O)[C@H]1CCCN1S(=O)(=O)c1ccccc1[N+](=O)[O-],0.623,0.581,-0.291,-1.28,-0.264,-1.79,-0.221 (inactive),-0.525,-0.0633,0.594 (inactive)
CN1C(=O)C2C=CC(C(O)Cc3ccccc3)N(N(c3ccccc3)c3ccccc3)C2C1=O (stereo not given),1.02,-1.5,1.35,-0.64,0.0338,1.37,-0.833 (inactive),0.257,-0.871,-0.69 (inactive)
COCCOC(=O)N1C(=O)[C@@]2(c3cc(C#Cc4ccc(OC)cc4)ccc31)[C@H](C(=O)N1CCCCCCC1)[C@H]1C(=O)O[C@H](c3ccccc3)[C@H](c3ccccc3)N1[C@@H]2c1ccc(O)cc1,-0.938,1.07,-0.618,-0.26,-0.943,-0.73,0.88 (inactive),-0.0794,-0.559,0.545 (inactive)
C=CC[C@@]1(C(=O)O)N=C(c2ccc(OCCCO)cc2)O[C@@H]1c1ccccc1,0.819,-0.563,1.59,0.576,-0.252,0.89,0.995 (inactive),-0.462,-0.341,0.353 (inactive)
C[C@]12C(=O)N(CCCCCCO)[C@@H]3C(=O)N(c4ccc(Cl)cc4)CC=CC31O[C@@H]1/C=C\CCCOC(=O)C12 (stereo not given in full),0.41,1.23,2.06,1.61,0.0929,1.09,-0.317 (inactive),0.655,0.411,-0.0459 (inactive)
CC(C)(C)OC(=O)CC[C@]1(C(=O)O)N=C(c2ccc(OCCCO)cc2)O[C@H]1c1ccccc1CN=[N+]=[N-],0.61,-0.788,0.682,0.519,0.375,1.43,1.05 (inactive),-0.697,-0.738,-0.245 (inactive)
C=C(CCCC)/C(=C/C[C@@H](OC(=O)c1ccncc1)c1cccc(OCCO)c1)c1cnc2ccccc2c1,-0.021,1.14,-0.681,-2.65,-1.5,1.99,-0.891 (inactive),-0.497,0.117,0.586 (inactive)
CCOC(=CC(=O)OC)CC(O)c1cccc(Cl)c1 (stereo not given),0.738,0.342,-0.0117,0.221,-1.15,0.363,0.0253 (inactive),-0.0603,-0.69,0.0735 (inactive)
COCCOC(=O)N1C(=O)[C@@]2(c3cc(C#CCC(C(=O)OC)C(=O)OC)ccc31)[C@H](c1ccc(OCCO)cc1)N1[C@H](c3ccccc3)[C@H](c3ccccc3)OC(=O)[C@H]1[C@@H]2C(=O)N1CCN(c2ncccn2)CC1,-0.828,1.2,-0.709,-0.0585,-1.07,-0.49,0.436 (inactive),-0.262,-1.53,1.83 (inactive)
Cc1ccc(S[C@]2(C(=O)NC3CC3)CC(=O)N(Cc3ccccc3Cl)[C@@H]2c2ccc(CO)cc2I)cc1,0.0293,0.0656,0.556,-2.36,-2.05,0.474,0.515 (inactive),-0.498,-1.45,-0.889 (inactive)
CC(C)C(O)C1C=CC2C(=O)N(C)C(=O)C2N1Nc1ccccc1 (stereo not given),0.678,-0.955,0.0515,-1.53,-0.283,-0.993,-1.15 (inactive),-0.0596,-0.254,0.204 (inactive)
C=CCN1C(=O)[C@@]2(O[C@@H](CCO)[C@H]([Si](C)(C)c3ccc(OC)cc3)[C@H]2C)c2cc(N3C(=O)c4ccccc4Oc4ccccc43)ccc21,-3.02,-0.428,-4.76,-2.94,-4.12,-2.97,1.07 (inactive),-1.1,-2.33,-4.55 (inactive)
C=CCOC(=O)[C@@H]1[C@H]2C(=O)O[C@H](c3ccccc3)[C@H](c3ccccc3)N2[C@H](c2ccc(OCCOC(=O)[C@H]3C[C@H]4C(=O)N[C@@H](CCCCNC(C)=O)C(=O)N4[C@H]3c3cccc(OCCO)c3)cc2)[C@@]12C(=O)Nc1ccc(I)cc12,-0.596,0.159,0.821,-0.387,-0.0069,-0.742,0.605 (inactive),-0.517,-0.864,0.304 (inactive)
COc1ccc([Si](C)(C)[C@H]2[C@H](CCn3cc(CCO)nn3)O[C@@]3(C(=O)N(Cc4ccc(N5C(=O)c6cccc7cccc5c67)cc4)c4ccccc43)[C@@H]2C)cc1,-1.61,1.36,-4.11,-2.56,-4.29,-0.0483,-0.712 (inactive),-1.09,-2.18,-2.57 (inactive)
